# Results: PubChem BioAssay
# Values joined by “and” are separate entries in the source; they are usually repeats but may differ in a detail not shown here. Equal values may be shown once. Active and inactive are the calls of the source. Unless noted, the rule behind the calls is not given here.
# Columns and labels:
# [1] = resazurin metabolic signal in HepG2 cells – cell-based, resazurin fluorescence, 24 h, PK04 Diversity Set, profiling panel (AID 1172); conditions: HepG2 viability, higher = more signal
# [2] = budding yeast growth changes without added modifier – OD600, strain BY4716, 24 h, basal condition, primary screen (AID 1173); conditions: S. cerevisiae BY4716 growth, OD600, 24 h; higher = more signal, called active from +8 up or from −8 down
# [3] = viability profiling in MM1S myeloma cells – cell-based, resazurin fluorescence, basal, 24 h, PK04 Diversity Set, profiling panel (AID 1174); conditions: higher = more signal, called active from +8 up or from −8 down;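 note: MM1S multiple myeloma cell line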
# [4] = target: Dihydroorotate dehydrogenase (quinone), mitochondrial (Plasmodium falciparum (isolate 3D7)) (UniProt Q08210); test: inhibition of P. falciparum DHODH – biochemical, C-terminal His tag, absorbance 600 nm, primary screen (AID 1175); conditions: PfDHODH enzyme, DCIP absorbance 600 nm; higher = more signal, called active from +8 up or from −8 down;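 note: recombinant parasite enzyme with a five histidine tag at its C terminus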
# Chain of Dihydroorotate dehydrogenase (quinone), mitochondrial (Plasmodium falciparum (isolate 3D7)) (Q08210 whole entry, looked up): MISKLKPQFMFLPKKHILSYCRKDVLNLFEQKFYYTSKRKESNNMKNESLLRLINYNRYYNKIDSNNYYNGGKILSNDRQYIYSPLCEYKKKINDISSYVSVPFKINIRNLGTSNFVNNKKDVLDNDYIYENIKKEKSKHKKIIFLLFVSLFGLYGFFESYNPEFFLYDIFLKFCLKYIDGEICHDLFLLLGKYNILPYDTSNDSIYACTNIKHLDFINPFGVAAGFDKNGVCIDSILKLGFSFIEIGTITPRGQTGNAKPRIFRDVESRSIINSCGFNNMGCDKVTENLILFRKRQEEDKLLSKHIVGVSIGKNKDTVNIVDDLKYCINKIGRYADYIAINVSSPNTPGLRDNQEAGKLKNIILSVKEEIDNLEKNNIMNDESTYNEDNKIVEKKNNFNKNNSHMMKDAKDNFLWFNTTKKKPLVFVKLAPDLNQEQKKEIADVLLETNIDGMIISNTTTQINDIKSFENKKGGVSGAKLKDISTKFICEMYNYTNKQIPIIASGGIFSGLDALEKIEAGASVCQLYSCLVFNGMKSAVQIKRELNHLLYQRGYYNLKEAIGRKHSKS
# [5] = inhibition of PAO1 biofilm formation – strain PAO1, LB-PBS medium, absorbance 600 nm, primary screen (AID 1176); conditions: P. aeruginosa PAO1 growth/biofilm, A600, 12 h; higher = more signal
# [6] = growth modulation of vineyard yeast isolate – strain RM11-1a, OD600, basal, 24 h, primary screen (AID 1177);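 note: cultures grown under basal conditions with no added stressor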; conditions: S. cerevisiae RM11-1a growth, OD600, 24 h; higher = more signal, called active from +8 up or from −8 down
# [7] = growth of efflux-deficient E. coli DRC39 – strain DRC39, OD650, 24 h, E. coli filamentation inducers, primary screen (AID 1178);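 note: growth measured as culture turbidity by optical density at 650 nm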; conditions: E. coli DRC39 acrAB, higher = more signal, called active from +8 up or from −8 down
# [8] = growth of efflux-deficient E. coli DRC39 – strain DRC39, OD650, 48 h, E. coli filamentation inducers, primary screen (AID 1179);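 note: screen aims at cell division blockers that make cells filament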; conditions: E. coli DRC39 delta-acrAB growth, higher = more signal, called active from +8 up or from −8 down
# [9] = viability profiling in RPMI8226 myeloma cells – cell-based, resazurin fluorescence, basal, 24 h, PK04 Diversity Set, profiling panel (AID 1180); conditions: higher = more signal;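 note: RPMI8826 multiple myeloma cell line at 5000 cells per well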
# [10] = target: E3 ubiquitin-protein ligase XIAP (Homo sapiens) (UniProt P98170); test: small molecules binding XIAP protein – biophysical, small-molecule microarray, fluorescence 635 nm, primary screen (AID 1181); conditions: higher = more signal;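 note: score merges 667 nm emission and signal to noise over triplicate slides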
# Chain of E3 ubiquitin-protein ligase XIAP (Homo sapiens) (P98170 whole entry, looked up, the tested form may be a part): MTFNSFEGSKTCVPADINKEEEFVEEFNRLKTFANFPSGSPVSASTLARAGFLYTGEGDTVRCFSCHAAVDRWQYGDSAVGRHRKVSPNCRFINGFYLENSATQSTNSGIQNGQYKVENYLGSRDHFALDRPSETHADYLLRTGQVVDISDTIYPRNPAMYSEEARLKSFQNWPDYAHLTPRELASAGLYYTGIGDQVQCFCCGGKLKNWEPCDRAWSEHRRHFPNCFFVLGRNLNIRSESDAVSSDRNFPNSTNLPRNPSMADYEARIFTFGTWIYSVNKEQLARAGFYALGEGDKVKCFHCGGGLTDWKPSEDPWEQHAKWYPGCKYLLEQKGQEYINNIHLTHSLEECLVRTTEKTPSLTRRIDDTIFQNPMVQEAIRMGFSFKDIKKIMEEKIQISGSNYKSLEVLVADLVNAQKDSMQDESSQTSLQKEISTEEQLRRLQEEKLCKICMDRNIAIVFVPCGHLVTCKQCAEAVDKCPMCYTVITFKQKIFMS
# [11] = system: XIP peptide (Xip251-270) binding; test: XIP fragment 251-270 binding compounds – biochemical, small-molecule microarray, fluorescence 635/667 nm, 0.1 µg/mL protein, primary screen (AID 1182); conditions: fluorescent protein binding, 635 nm, higher = more signal, called active from +8 up or from −8 down
# XIP peptide (Xip251-270) = test: compounds binding XIP fragment 251-270 – biochemical, small-molecule microarray, fluorescence 635/667 nm, 0.5 µg/mL protein, primary screen (AID 1183); conditions: fluorescence 635 nm, higher = more signal
# [12] = blood-stage malaria parasite viability loss – strain 3D7, DAPI fluorescence, 100 nL, primary screen (AID 1184);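 note: parasites grown inside human red blood cells in medium with human serum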; conditions: P. falciparum 3D7 growth, 3 d, higher = more signal
# [13] = target: Homeobox protein Hox-A13 (Mus musculus) (UniProt Q62424); test: disruptors of Hoxa13 oligonucleotide interaction – biochemical, fluorescence polarization, labeled oligonucleotide, primary screen (AID 1185); conditions: Hoxa13:DNA binding, 15 min, higher = more signal, called active from +8 up or from −8 down
# Chain of Homeobox protein Hox-A13 (Mus musculus) (Q62424 whole entry, looked up): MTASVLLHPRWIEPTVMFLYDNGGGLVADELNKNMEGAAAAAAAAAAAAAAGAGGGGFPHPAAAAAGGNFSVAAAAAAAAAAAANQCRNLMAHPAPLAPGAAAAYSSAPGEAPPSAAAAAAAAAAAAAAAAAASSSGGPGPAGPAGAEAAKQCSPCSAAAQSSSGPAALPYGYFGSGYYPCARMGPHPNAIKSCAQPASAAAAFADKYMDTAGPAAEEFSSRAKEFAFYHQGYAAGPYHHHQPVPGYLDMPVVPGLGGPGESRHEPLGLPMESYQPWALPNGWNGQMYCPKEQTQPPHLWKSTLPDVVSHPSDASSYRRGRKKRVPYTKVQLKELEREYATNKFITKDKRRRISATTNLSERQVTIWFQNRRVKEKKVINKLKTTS
# [14] = blockers of DNA damage checkpoint Chk1 activation – imaging, HeLa, hydroxyurea, phospho-Chk1 antibody, percent positive cells, primary screen (AID 1186); conditions: hydroxyurea-induced phospho-Chk1 immunofluorescence imaging, higher = more signal
# [15] = blockers of DNA damage checkpoint Chk1 activation – imaging, HeLa, hydroxyurea, phospho-Chk1 nuclear intensity, primary screen (AID 1187); conditions: hydroxyurea-induced phospho-Chk1 immunofluorescence imaging, higher = more signal
Structure (SMILES),z-score [1],z-score [2],z-score [3],composite z-score [4],z-score [5],z-score [6],z-score [7],z-score [8],z-score [9],composite z-score [10],composite z-score [11],composite z-score (XIP peptide (Xip251-270)),z-score [12],z-score [13],z-score [14],z-score [15]
C=CCN(C(=O)C1N(CCCCCCO)C(=O)C2C(C(=O)O)C3C=CC21O3)C(C)(C)C (configuration not stated),-1.01 and -0.273,0.158 (inactive) and 0.0807 (inactive),-0.184 (inactive) and -0.49 (inactive),-0.708 (inactive) and -0.59 (inactive),-0.401 (inactive) and -0.484 (inactive),-0.37 (inactive) and -1.03 (inactive),-0.739 (inactive) and -0.371 (inactive),-0.467 (inactive) and -0.281 (inactive),-0.106 and -0.445,-0.227 and -0.231,-0.501 (inactive) and -0.559 (inactive),0.429 and -1,-0.0557 and 0.444,-0.569 (inactive) and -2.68 (inactive),-0.178 (inactive) and -0.102 (inactive),-0.0517 (inactive) and 0.113 (inactive)
C=CCN(Cc1ccccc1)C(=O)C1N(c2ccc(CCO)cc2)C(=O)C2C(C(=O)O)C3C=CC21O3 (configuration not stated),-1.09 and -0.194,-0.627 (inactive) and -0.3 (inactive),-0.724 (inactive) and -1.11 (inactive),0.79 (inactive) and 0.0901 (inactive),0.0279 (inactive) and 0.345 (inactive),0.345 (inactive) and -0.744 (inactive),0.522 (inactive) and 0.134 (inactive),0.0943 (inactive) and -0.178 (inactive),-0.821 and -0.623,-0.0629 and -0.365,0.224 (inactive) and -0.96 (inactive),-0.726 and 0.918,-1.34 and -0.544,-0.61 (inactive) and -2.5 (inactive),0.127 (inactive) and -0.193 (inactive),-0.0077 (inactive) and -0.58 (inactive)
C=CCN(CCCCC)C(=O)C(c1cccs1)N(C(=O)/C=C\C(=O)O)c1c(Cl)cccc1CO (configuration not stated),-0.939 and -0.559,-0.69 (inactive) and -0.768 (inactive),-0.18 (inactive) and -0.317 (inactive),0.401 (inactive) and 0.461 (inactive),-0.0837 (inactive) and -0.677 (inactive),-0.0138 (inactive) and -0.374 (inactive),0.246 (inactive) and 0.0068 (inactive),0.425 (inactive) and 0.212 (inactive),-0.394 and -0.42,-0.158 and -0.378,-0.527 (inactive) and 0.809 (inactive),-1.88 and -0.229,0.114 and -0.445,-0.0384 (inactive) and -1.57 (inactive),0.79 (inactive) and 0.313 (inactive),0.728 (inactive) and 0.468 (inactive)
C=C[C@@H](C)[C@@H](O)c1ccc(OCCO)cc1,0.162 and 0.223,-3.96 (inactive) and -2.81 (inactive),-0.435 (inactive) and 0.286 (inactive),0.0788 (inactive) and -1.03 (inactive),0.331 (inactive) and 0.838 (inactive),0.909 (inactive) and 1.21 (inactive),1.12 (inactive) and 0.982 (inactive),0.795 (inactive) and 1.13 (inactive),-0.112 and 0.616,0.103 and -0.15,-0.704 (inactive) and -0.999 (inactive),-0.664 and 0.0227,-0.892 and 0.0904,-0.592 (inactive) and -0.123 (inactive),1.19 (inactive) and -0.153 (inactive),1.48 (inactive) and 0.641 (inactive)
C=CC[C@@H](O)c1ccc(O)c(F)c1,-0.0101 and 0.942,-0.898 (inactive) and -2.97 (inactive),-0.87 (inactive) and 1.56 (inactive),0.672 (inactive) and -0.585 (inactive),0.671 (inactive),0.912 (inactive) and -1.83 (inactive),-0.046 (inactive) and 1.79 (inactive),-0.248 (inactive) and 1.06 (inactive),-0.511 and 0.864,-0.0884 and -0.042,-0.316 (inactive) and -0.555 (inactive),0.849 and -1.57,0.408 and -0.881,-2.13 (inactive) and -0.155 (inactive),-0.0057 (inactive) and -0.138 (inactive),-0.268 (inactive) and -0.321 (inactive)
C=CCN(Cc1ccccc1)C(=O)C(c1cccs1)N(C(=O)/C=C\C(=O)O)c1ccc(CCO)cc1 (configuration not stated),-0.42 and -0.633,0.0593 (inactive) and -0.0181 (inactive),-0.0351 (inactive) and -0.273 (inactive),-0.866 (inactive) and -0.0473 (inactive),-0.208 (inactive) and 0.233 (inactive),0.374 (inactive) and 0.514 (inactive),0.866 (inactive) and 0.736 (inactive),0.722 (inactive) and 0.609 (inactive),0.565 and -0.122,-0.0987 and 0.035,-0.37 (inactive) and 0.164 (inactive),-0.468 and 0.61,-0.0763 and 0.331,0.603 (inactive) and 0.423 (inactive),0.141 (inactive) and 0.581 (inactive),0.404 (inactive) and 0.592 (inactive)
C=CC[C@@H](O)c1ccc(O)c2ccccc12,0.202 and -0.349,-17.2 (active) and -17.3 (active),-2.06 (inactive) and -2.1 (inactive),-2.37 (inactive) and -3.1 (inactive),1 (inactive) and 1.33 (inactive),-0.508 (inactive) and 0.0761 (inactive),1.2 (inactive) and -0.0099 (inactive),0.635 (inactive) and -0.379 (inactive),-0.947 and -1.55,0.205 and 0.0537,2.01 (inactive) and 0.431 (inactive),0.703 and 0.802,-0.401 and 0.619,-2.24 (inactive),0.024 (inactive) and 0.26 (inactive),0.515 (inactive) and 0.183 (inactive)
C=CCN(CCCC)C(=O)C1N(c2c(Cl)cccc2CO)C(=O)C2C(C(=O)O)C3C=CC21O3 (configuration not stated),-0.757 and -0.248,0.187 (inactive) and -0.602 (inactive),-1.9 (inactive) and -0.645 (inactive),0.82 (inactive) and -0.536 (inactive),-0.261 (inactive) and 0.497 (inactive),0.561 (inactive) and 0.143 (inactive),-0.964 (inactive) and 0.22 (inactive),-0.881 (inactive) and -0.0006 (inactive),-0.813 and -0.285,-0.0599 and 0.425,-0.523 (inactive) and -0.356 (inactive),0.222 and 0.152,-1.23 and -1.7,-1.12 (inactive) and -1.43 (inactive),0.304 (inactive) and -0.273 (inactive),0.151 (inactive) and 0.131 (inactive)
CC(CO)N1C(=O)[C@@H]2C3C(=O)OCCC=C[C@H]3OC23C=CCN(Cc2ccccc2)C(=O)[C@@H]13 (some centres not stated),0.278 and -0.0236,1.35 (inactive) and -1.28 (inactive),0.533 (inactive) and 0.868 (inactive),0.113 (inactive) and -2.83 (inactive),-1.35 (inactive) and -0.0684 (inactive),1.57 (inactive) and -0.214 (inactive),0.748 (inactive) and 0.632 (inactive),0.453 (inactive) and 0.309 (inactive),0.252 and 0.693,-0.196 and 0.194,-0.05 (inactive) and 0.127 (inactive),-0.4 and -0.181,-1.1 and -0.233,-5.29 (inactive) and -4.45 (inactive),-0.769 (inactive) and -0.0621 (inactive),-0.426 (inactive) and -0.217 (inactive)
C[N+](C)(C)CCCCNC(=O)[C@@H]1C[C@@H]2C(=O)N[C@@H](CCCC[N+](C)(C)C)C(=O)N2[C@@H]1c1cccc(OCCO)c1,-0.249 and -0.0346,0.962 (inactive) and 0.187 (inactive),0.405 (inactive) and 0.349 (inactive),-30.9 (active) and -30.3 (active),-0.239 (inactive) and 0.022 (inactive),1.57 (inactive) and 0.24 (inactive),0.113 (inactive) and -0.132 (inactive),-0.0555 (inactive) and 0.517 (inactive),0.399 and 0.607,1.01 and -0.22,0.785 (inactive) and 1.87 (inactive),0.697 and 0.917,-0.0982 and -0.462,-0.648 (inactive) and -1.01 (inactive),-0.123 (inactive) and -0.528 (inactive),0.0051 (inactive) and -0.229 (inactive)
CCCCCN1CC=CC23O[C@@H]4C=CCCOC(=O)C4[C@H]2C(=O)N(C(C)CO)[C@@H]3C1=O (some centres not stated),1.77 and 0.86,-0.252 (inactive) and 1 (inactive),1.24 (inactive) and -0.0383 (inactive),-1.97 (inactive) and -0.391 (inactive),-0.193 (inactive) and 0.0683 (inactive),-0.0686 (inactive) and 0.825 (inactive),0.213 (inactive) and 0.0972 (inactive),-0.123 (inactive) and -0.105 (inactive),1.18 and -0.0579,0.216 and -0.323,0.79 (inactive) and 0.201 (inactive),0.675 and 0.445,-0.165 and -0.358,-5.44 (inactive) and -4.65 (inactive),-0.605 (inactive) and 0.667 (inactive),0.0018 (inactive) and 0.28 (inactive)
C=C[C@H](C)[C@@H](O)c1ccc(OCCO)cc1,0.0272 and -0.227,-1.41 (inactive) and -2.08 (inactive),-0.246 (inactive) and -0.5 (inactive),0.14 (inactive) and -0.263 (inactive),0.684 (inactive) and 0.486 (inactive),-0.371 (inactive) and 0.526 (inactive),-0.748 (inactive) and 0.371 (inactive),-0.902 (inactive) and 0.418 (inactive),0.0577 and -0.603,0.074 and 0.18,-0.301 (inactive) and -0.375 (inactive),0.112 and 0.861,0.394 and 0.709,-1.51 (inactive) and -0.976 (inactive),0.845 (inactive) and -1.4 (inactive),0.121 (inactive) and -0.859 (inactive)
